The text below walks through data of PubChem BioAssay (NCI).

This is part of a sample that, as a whole, favours compounds with a hit. Of some 79,000 tested, about 15% had one in any assay. A number with no mark means an inactive call. The source made the active and inactive calls. Cut-off read from the data, not from the text of the source: active = growth inhibition above about 70%; inactive = the rest. Where a SMILES comes first, the peptide text is derived from it. [ ]: non-standard residue; d: D form. The star is where a group is joined. Nle = CCCC[CH](N)C(=O)O; Cbz = O=C(OCc1ccccc1)*

Assay [1] in a line: NCI Yeast Anticancer Drug Screen. Data for the rad50 strain (AID 155).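 Note: 0% = growth of vehicle-only cultures of the same strain.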 Conditions: S. cerevisiae rad50 strain growth inhibition; at 50.0 µM; hits give high values. A digest of the protocol:
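Vehicle-treated cultures provide the reference for the growth inhibition reported for compound-exposed, repair-deficient yeast.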

The nature of assay [2]: NCI Yeast Anticancer Drug Screen. Data for the mec2-1 strain (AID 157). The note with it: S. cerevisiae mec2-1 strain, at 50.0 µM, hits give high values. The method, boiled down: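 Growth inhibition is read against vehicle-treated controls after compound exposure of the mec2-1 yeast strain, which is defective in DNA damage repair or cell cycle control.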
A short description of assay [3]: NCI Yeast Anticancer Drug Screen. Data for the sgs1 mgt1 strain (AID 161).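 Note: 0% = growth of cultures given vehicle only.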 Conditions: S. cerevisiae sgs1 mgt1 strain, at 50.0 µM, hits give high values. A digest of the protocol: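 Growth of a repair-deficient yeast mutant was monitored after compound treatment and expressed as inhibition relative to vehicle-treated cultures.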
Assay [4] is described as follows: NCI Yeast Anticancer Drug Screen. Data for the cln2 rad14 strain (AID 165).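 Note: 0% = growth equal to vehicle treated cultures.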 Conditions: S. cerevisiae cln2 rad14 strain, at 50.0 µM, hits give high values. The method, boiled down:
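Growth inhibition, relative to vehicle-treated controls, is the read-out. The test organism is a yeast strain with defined genetic alterations, cln2 rad14.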

Assay [5] can be described thus: NCI Yeast Anticancer Drug Screen. Data for the bub3 strain (AID 167). Conditions: S. cerevisiae bub3 mutant strain, at 50.0 µM, hits give high values. The method, boiled down:
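Mutant yeast screening strain plus compound; vehicle-treated cultures serve as the 0% inhibition reference.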

Assay [6] is described as follows: NCI Yeast Anticancer Drug Screen. Data for the mlh1 rad18 strain (AID 175). The note with it: S. cerevisiae mlh1 rad18 strain growth inhibition; at 50.0 µM; hits give high values. The method, boiled down:
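Cells of a genetically altered yeast strain, deficient in DNA damage repair, were treated with compound. Their growth was then compared with that of vehicle-treated cultures to give inhibition.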

Regarding `OC1(C#Cc2ccccc2)c2ccccc2C(O)(C#Cc2ccccc2)c2ccccc21` (stereo unspecified), the growth inhibition was 9.95% in assay [1]; -11.8% in assay [2]; 1.6% in assay [3]; 14.1% in assay [4]; -10.3% in assay [5]; 10.1% in assay [6].

Consider `CCOc1ccccc1NC(=O)C(=O)c1c(O)c2ccc(O)cc2oc1=O`, for which the growth inhibition in assay [1] was 25.7%; in assay [2], 9.55%; in assay [3], 4.8%; in assay [4], 1.8%; in assay [5] it was -3.25%; in assay [6], -1.75%.

`O=C(NC1CCCCC1)N(C(=O)C(F)(F)F)C1CCCCC1`: the growth inhibition is 9.05% in assay [1]; 3.6% in assay [2]; -5.15% in assay [3]; 9.8% in assay [4]; -2.4% in assay [5]; 14.7% in assay [6].

For `Cc1nn(C)c(NC(=O)c2ccccc2O)c1SC#N`, the growth inhibition is 43.3% in assay [1]; -5.35% in assay [2]; 16.7% in assay [3]; 28.2% in assay [4]; 35.2% in assay [5]; 10.4% in assay [6].

For the compound `CCCNC(=S)N=Nc1c(O)[nH]c2ccccc12`, the growth inhibition in assay [1] was -46.2%; in assay [2], -55.8%; in assay [3], -25.1%; in assay [4], -31.5%; in assay [5], -22.2%; in assay [6], -11.2%.

Consider `CCCCCCCCCC(CC(OC)OCC)OC` (stereo unspecified), for which the growth inhibition in assay [1] is 10.7%; in assay [2] it was 4.25%; in assay [3], 5.9%; in assay [4] it was -13.8%; in assay [5], -2.7%; in assay [6] it was -24.6%.

On to `O=C(Nc1ccc(Br)cc1)C(=O)C(C(=O)c1ccccc1F)C1OC(=O)c2ccccc21` (stereo unspecified), for which the growth inhibition is -17.6% in assay [1]; -1.65% in assay [2]; -13.8% in assay [3]; -50.9% in assay [4]; -5.4% in assay [5]; 7% in assay [6].

As to `O=C(Nc1ccc(Cl)c(Cl)c1)Nc1cccc2nsnc12`, the growth inhibition in assay [1] is 4.45%; in assay [2], 7.35%; in assay [3], -2.7%; in assay [4], 13.2%; in assay [5] it was -1.5%; in assay [6], 26.2%.

As to `CCOC(=O)C12CC(COc3ccc([N+](=O)[O-])cc3)ON1OC(COc1ccc([N+](=O)[O-])cc1)C2` (stereo unspecified), the growth inhibition in assay [1] is 23.9%; in assay [2], 7.8%; in assay [3], 17.2%; in assay [4] it was 2.4%; in assay [5], -3.85%; in assay [6] it was 28.1%.

As for `O=C(O)[C@@H]1OCCOCCO[C@@H](C(=O)O)[C@H](C(=O)O)OCCOCCO[C@H]1C(=O)O`, the growth inhibition in assay [1] was 14.7%; in assay [2], 0.05%; in assay [3], -8.05%; in assay [4], 14.4%; in assay [5], 2.25%; in assay [6], -6.4%.

Regarding `C=CCN1C(N)=C(C#N)C(C#N)(C#N)C1CCC` (stereo unspecified), the growth inhibition in assay [1] was 1.2%; in assay [2], 7.65%; in assay [3] it was -47.9%; in assay [4], 15.8%; in assay [5], -16.6%; in assay [6], -36.6%.

Consider `Cc1ccc2nc(C)cn2c1`, for which the growth inhibition was -0.05% in assay [1]; 7.7% in assay [2]; -1.15% in assay [3]; 14.3% in assay [4]; 10.7% in assay [5]; 2.3% in assay [6].

As for `COc1ccc(Br)cc1C1SCC(=O)N1c1nncs1` (stereo unspecified), the growth inhibition in assay [1] is 12%; in assay [2], 7.7%; in assay [3], 26.8%; in assay [4] it was 11.2%; in assay [5], 16.4%; in assay [6], 23.8%.

For the compound `O=c1[nH]cc(F)c(=O)n1-c1ccco1`, the growth inhibition was 42.6% in assay [1]; 67.5% in assay [2]; 79.8% (active) in assay [3]; -0.55% in assay [4]; 52.2% in assay [5]; 34.9% in assay [6].

As for `COc1cccc(/C=C2\C(=O)N(C(=O)Cc3ccccc3)N=C2C)c1`, the growth inhibition was 4.3% in assay [1]; -30.2% in assay [2]; -34.8% in assay [3]; -0.45% in assay [4]; -14.8% in assay [5]; -24.1% in assay [6].

In the case of `O=c1cc2n(c(=O)n1-c1ccccc1)CCCC2`, the growth inhibition in assay [1] was 6.1%; in assay [2], 6.6%; in assay [3], 11.7%; in assay [4] it was 12.2%; in assay [5], -9.25%; in assay [6], -6.8%.

Regarding `COC(=O)c1ccccc1C#CC#Cc1ccccc1C(=O)OC`, the growth inhibition in assay [1] is -5.25%; in assay [2], -32.1%; in assay [3] it was 4.6%; in assay [4], 8.85%; in assay [5], -2.4%; in assay [6], -3.5%.

With `CC(C)CCCC(C)C1CCC2C3CC=C4CC(OP(=O)(O)OC5CCC6(C)C(=CCC7C6CCC6(C)C(C(C)CCCC(C)C)CCC76)C5)CCC4(C)C3CCC12C` (stereo unspecified), the growth inhibition in assay [1] was -7.55%; in assay [2] it was -23.8%; in assay [3], -3.65%; in assay [4], 7.8%; in assay [5], -7.6%; in assay [6], -5.5%.

Regarding `CC1=C(c2cc(C(=O)Nc3cccc(C(F)(F)F)c3)nc(NC#N)n2)Sc2ccccc2N1`, the growth inhibition was 17.4% in assay [1]; 1.2% in assay [2]; -3.2% in assay [3]; -2.85% in assay [4]; 2.7% in assay [5]; 11.8% in assay [6].

On to `N=C1C(=O)C(=N)c2ccccc2-c2ccccc21`, for which the growth inhibition in assay [1] was -31%; in assay [2], -48.8%; in assay [3], -14.7%; in assay [4], -0.05%; in assay [5] it was -36.6%; in assay [6] it was -23.9%.

Consider `Cc1cc(OCCOc2ccc(N)cc2)ccc1N1C(N)=NC(N)=NC1(C)C`, for which the growth inhibition in assay [1] was -1.5%; in assay [2], 12.7%; in assay [3], 6.65%; in assay [4], 83.2% (active); in assay [5], 1.45%; in assay [6] it was -3%.

For `CCN(CC)CC(C)C(O)(Cc1ccccc1)c1ccc(Cl)cc1` (stereo unspecified), the growth inhibition was 21.4% in assay [1]; 17.6% in assay [2]; 27.9% in assay [3]; 33.5% in assay [4]; 10.1% in assay [5]; 17.4% in assay [6].

As to `O=C(NCCc1c[nH]c2ccccc12)C(F)(F)F`, the growth inhibition in assay [1] is -15.8%; in assay [2], 7.6%; in assay [3] it was 18.2%; in assay [4], 6.85%; in assay [5] it was 29.2%; in assay [6], 0.3%.

As to `COc1ccc(N2C(=O)C3c4[nH]c5ccc(F)cc5c4C4CCC(C(C)(C)C)CC4C3C2=O)cc1` (stereo unspecified), the growth inhibition in assay [1] was -7.05%; in assay [2], -2.3%; in assay [3], 1.55%; in assay [4], 7.45%; in assay [5], -3.2%; in assay [6], 22.1%.

For the compound `CCCCC(NC(=O)C(Cc1ccccc1)NC(=O)OCc1ccccc1)C(=O)O` (stereo not drawn) (Cbz-Phe-[Nle]-OH; configuration not given here), the growth inhibition is 5.9% in assay [1]; -1.2% in assay [2]; -4.3% in assay [3]; -31.8% in assay [4]; -3.2% in assay [5]; 9.05% in assay [6].

Regarding `O=C(O)c1ccc([N+](=O)[O-])cc1Cl`, the growth inhibition was -11.9% in assay [1]; -10% in assay [2]; -1.55% in assay [3]; 8.15% in assay [4]; -3.25% in assay [5]; -7.55% in assay [6].

Turning to `CCN(CC)CCCNc1ccc(-c2cc(OC)cc3cccnc23)cc1`, the growth inhibition in assay [1] is -5.95%; in assay [2], -17.1%; in assay [3] it was -0.05%; in assay [4] it was -14.1%; in assay [5] it was 6%; in assay [6], 4.4%.

For the compound `CCCC(=O)OCCCCC1CCCO1` (stereo unspecified), the growth inhibition in assay [1] is 13.2%; in assay [2], 3.6%; in assay [3], 8.75%; in assay [4], 14%; in assay [5], 5.45%; in assay [6] it was 11.6%.

For the compound `Cc1cc(Cl)ncc1[N+](=O)[O-]`, the growth inhibition in assay [1] is -12.2%; in assay [2] it was 14.3%; in assay [3], 7.55%; in assay [4] it was -15.9%; in assay [5], -9.65%; in assay [6], 5.75%.

Take `Clc1cc(Cl)c2ncccc2c1`: the growth inhibition is 4.05% in assay [1]; 17.9% in assay [2]; 3.3% in assay [3]; -30.2% in assay [4]; 17.8% in assay [5]; 11.8% in assay [6].

Consider `CC(=O)OCC1OC(n2cnc(C(N)=S)c2N)C(OC(C)=O)C1OC(C)=O` (stereo unspecified), for which the growth inhibition in assay [1] was 2.3%; in assay [2] it was 15.8%; in assay [3], 11.4%; in assay [4] it was -10.4%; in assay [5], -2.35%; in assay [6], 21.2%.

For the compound `C/C(CCC1CCCCC1)=N/NC(N)=O`, the growth inhibition was 14.6% in assay [1]; 15.8% in assay [2]; 5.25% in assay [3]; 14.7% in assay [4]; 12.7% in assay [5]; -18.4% in assay [6].

Regarding `O=C(OC1COC(n2c(=O)oc3cc(Br)c(Cl)cc32)C(OC(=O)c2ccccc2)C1OC(=O)c1ccccc1)c1ccccc1` (stereo unspecified), the growth inhibition in assay [1] is 4.55%; in assay [2], -2.25%; in assay [3], -8.15%; in assay [4], -3.05%; in assay [5] it was 4.85%; in assay [6], 14.4%.

For the compound `CCCNC(=S)NNC(N)=O`, the growth inhibition was 2.5% in assay [1]; 7.35% in assay [2]; -9.05% in assay [3]; 6.15% in assay [4]; -11.2% in assay [5]; 12.2% in assay [6].

Regarding `COc1ccccc1NC(=O)CC(=O)n1nc(-c2ccccc2)c(N=Nc2ccccc2[N+](=O)[O-])c1-c1ccccc1`, the growth inhibition is -0.4% in assay [1]; -15.5% in assay [2]; 27.9% in assay [3]; 0.5% in assay [4]; 25.3% in assay [5]; 15.5% in assay [6].

As for `CCN(CC)C(=O)CCC1(C)OCCO1`, the growth inhibition was -4.8% in assay [1]; -12.1% in assay [2]; -25.3% in assay [3]; 56.4% in assay [4]; -13.9% in assay [5]; 6.45% in assay [6].
